Assay outcomes: PubChem BioAssay, National Center for Advancing Translational Sciences (NCATS)
This is a sample that favours compounds with a hit; in the whole collection about 21% have one here.
ELG1 repair inh: blocks ELG1-dependent DNA repair in HEK293T cells. HEK293T ELG1-luciferase reporter, luminescence, 16 h; DNA damage induced by 5-fluorouridine. AID 504467. 330,000 compounds, 2.3% hits. Potency, µM (series often up to 46.1 µM), without a hit: at the top dose activity change, negative = inhibition, actives largely listed as inhibitors; note: potency is the fitted concentration of half-maximal effect; nearly all actives have a fitted effect of over 55% in size
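Overnight (16 hr) co-exposure of 2,000 cells/well to 5-fluorouridine and compound at 37 °C preceded detection. Luciferase was quantified via ONE-Glo luminescence; loss of signal denotes inhibition.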
Gal4-VP16 FLuc: Gal4-VP16 reporter inhibition counter-screen | Drosophila S2 Gal4-VP16 UAS-luciferase, luminescence, 20 h | Potency, µM (titrated, usually from 53.6 µM), without a hit: top-dose activity, negative = inhibition, usual class: inhibitors | 310,000 compounds, 3.5% hits;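 note: Gal4-VP16 expression switched on by copper sulfate through the metallothionein promoter; potency is the fitted concentration of half-maximal effect; nearly all actives have a fitted effect of over 50% in size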
TDP1 cell CPT: growth inhibition of DT40 Tdp1-/-;hTDP1 cells with camptothecin (screen for TDP1 inhibitors). chicken DT40 Tdp1-/-;hTDP1 cells + 20 nM CPT, ATP luminescence, 48 h. Potency, µM (titrated, usually from 46.2 µM), for the others: at the highest dose activity change, negative = growth inhibition, hits mostly inhibitors. 420,000 compounds, 12% hits; note: potency is the fitted concentration of half-maximal effect; nearly all actives have a fitted effect of over 55% in size
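Chicken DT40 Tdp1-/- cells stably complemented with human TDP1 were seeded at 400 cells/well in medium containing 20 nM camptothecin, exposed to pin-transferred compounds, and grown at 37 °C for at least 48 hr. Viability was read as ATP luminescence.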
DT40 TDP1 no CPT: qHTS for Inhibitors of human tyrosyl-DNA phosphodiesterase 1 (TDP1): qHTS in cells in absence of CPT | Potency, µM (highest dose often 46.2 µM), for the others: top-dose activity change, negative = growth inhibition, usual class: inhibitors | 420,000 compounds, 15% hits | DT40 Tdp1-/- hTDP1 cells, no CPT, ATP luminescence, 48 h; note: potency is the fitted concentration of half-maximal effect; nearly all actives have a fitted effect of over 55% in size
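Readout: luminescence from CellTiter-Glo after 30 min in the dark at RT. Cells: DT40 Tdp1-/- with stable hTDP1, 400/well. Exposure: compounds alone, ≥48 hr, 37 °C.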
IL-1B inflam inh: inhibitors of inflammasome signaling (IL-1 beta secretion). THP-1 LPS/ATP IL-1B secretion, AlphaLISA, 16 h; active compounds read low. activity change, % at 57.5 µM. 360,000 compounds, 4.7% hits; in the data active = activity change below about -50%; inconclusive = mostly about -30% to -49%
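Secreted IL-1B measured by AlphaLISA bead assay after 16 h compound exposure of THP-1 cells; compounds (final up to 57.5 uM) added 1 h before LPS (250 ng/mL) and ATP (1.25 mM) stimulation; lower signal means less secretion.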
RORg inh: ROR gamma (mouse) transcription inhibition; 310,000 compounds, 5.4% hits; Potency, µM (top dose mostly 53.6 µM), inactives show top-dose activity change, negative = inhibition, most hits filed as inhibitors; Drosophila S2 Gal4-RORgamma UAS-luciferase reporter, 20 h; AID 2551; P51450; note: potency is the fitted concentration of half-maximal effect; nearly all actives have a fitted effect of over 60% in size
Target sequence (P51450 whole entry, looked up, the tested form may be a part): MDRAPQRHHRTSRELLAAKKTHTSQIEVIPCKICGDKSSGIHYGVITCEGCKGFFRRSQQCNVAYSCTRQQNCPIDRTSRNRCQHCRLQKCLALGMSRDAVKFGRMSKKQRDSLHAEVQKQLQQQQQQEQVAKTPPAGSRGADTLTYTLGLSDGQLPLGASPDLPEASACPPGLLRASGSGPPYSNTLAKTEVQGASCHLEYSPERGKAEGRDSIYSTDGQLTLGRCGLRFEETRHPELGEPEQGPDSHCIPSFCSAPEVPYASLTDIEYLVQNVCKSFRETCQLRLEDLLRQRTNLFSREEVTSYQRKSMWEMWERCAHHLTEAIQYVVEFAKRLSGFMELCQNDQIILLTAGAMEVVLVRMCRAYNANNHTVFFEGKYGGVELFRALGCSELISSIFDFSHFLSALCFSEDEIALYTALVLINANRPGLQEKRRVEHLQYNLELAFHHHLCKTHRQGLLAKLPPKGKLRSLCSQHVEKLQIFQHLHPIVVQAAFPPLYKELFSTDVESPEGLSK
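Drosophila S2 cells stably expressing Gal4-DBD/mouse RORγ fusion under metallothionein promoter plus UAS-luciferase; compound 1 h, then 700 uM CuSO4 induction for 20 h at ambient temperature; inhibition read as reduced luminescence.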
* marks the source's active call; other numbers are inactive results; ? = inconclusive; nt = no result shown; [ ] = dose if it differs, or a comment. Unless noted, calls come from the whole dose curve; as a rule, active = well fitted curve in the direction sought with a large enough effect; inconclusive = small, poorly fitted or top-dose-only effect, or another doubt; inactive = no such curve, though single readings can be large; an effect the other way counts as inactive or inconclusive. % is set by controls: 0 for no effect and ±100 for the full control effect.

SMILES | ELG1 repair inh | Gal4-VP16 FLuc | TDP1 cell CPT | DT40 TDP1 no CPT | IL-1B inflam inh | RORg inh
C=C1CCC2[C@](C)(CO)[C@H](O)CC[C@@]2(C)[C@@H]1C/C=C1\C(=O)OC[C@H]1O (stereo partly specified) | ? | nt | 3.7µM* | 4.6µM* | -88* | nt
CC(C)(C)c1ccc(C(=O)CSc2nc3ccccc3c(=O)[nH]2)cc1 | 22% | ? | 2.8µM* | 2.8µM* | 27 | 15%
CC(=O)Nc1cc(-c2ccc(C(=O)N3CCOCC3)cc2)cn2c(-c3ccc(F)cc3)cnc12 | nt | nt | ? | 8.2µM* | -6 | nt
COc1ccc(Br)cc1/C=N/NC(=O)c1nc(-c2ccccc2)n2c1CCCCC2 | 21µM* | 2% | ? | ? | -5 | -1%
OCCN(Cc1cccnc1)Cc1ccccn1 | nt | nt | ? | ? | 26 | nt
O=[N+]([O-])c1ccc(NN=Cc2cccc3ccccc23)cc1 | nt | nt | ? | ? | -12 | nt
CC(C)c1ccccc1OCC(=O)Nc1cc(S(=O)(=O)N2CCOCC2)ccc1N1CCCC1 | ? | nt | ? | 15µM* | -56* | nt
COc1cccc(-c2cncnc2Nc2ccc(F)cc2)c1 | nt | 7% | -27% | -8% | nt | 3%
O=C(CCCSc1nc2ccccc2c(=O)[nH]1)c1ccccc1 | 17% | -1% | ? | 15µM* | 43 | 13%
CC(C)C[C@@H](CSc1ccc(Br)cc1)N1CCN(CC(C)C)CCC1=O | ? | 25% | 23µM* | 16µM* | ? | ?
O=C(Nc1ccccc1-c1ccccc1)NC1CC2CCCC(C1)N2Cc1ccc(F)cc1 (stereo unspecified) | -16% | -2% | 21µM* | 23µM* | -61* | 0%
CCCc1cc2c(n1Cc1cc(F)cc(F)c1)C(C)C1CN(C(=O)c3ccccc3)C(C)(C(=O)OC)C21 (stereo unspecified) | nt | -8% | nt | nt | nt | 24%
Cc1ccc(-n2ncc(C(=O)N3CCN(c4ccccn4)CC3)c2C2CCN(C(=O)OC(C)(C)C)CC2)cc1C | nt | nt | -10% | -16% | nt | nt
Cc1ccccc1N1CCN(C2CCCN(C(=O)c3ccc(Cl)s3)C2)CC1 (stereo unspecified) | ? | -5% | ? | ? | -11 | 17%
COc1cccc(CNC(=O)CCc2c(C)nc3c(c(C)nn3-c3ccc(C)c(C)c3)c2C)c1 | nt | nt | 21µM* | 21µM* | nt | nt
COc1ccc(Cl)cc1NC(=O)NCc1ccc2c(c1)OCO2 | 23% | 7% | -2% | 2% | 8 | 20%
CC(Oc1ccc2c(-c3ccccc3)cc(=O)oc2c1)C(=O)NCC(O)c1ccccc1 (stereo unspecified) | ? | -2% | ? | ? | 0 | -17%
Cc1ccc(N2CCN(C(=O)c3c4c(nc5ccccc35)C(=O)N(C3CCCCC3)C4)CC2)c(C)c1 | nt | nt | 9.2µM* | 10µM* | nt | nt
CCCCCNC(=O)C(c1ccc(OC)cc1)n1c(=O)c(-c2ccco2)nc2ccccc21 (stereo unspecified) | nt | nt | 16µM* | 12µM* | 0 | nt
CCOc1ccc(C(=O)Nc2cccc(C)n2)cc1 | ? | ? | ? | ? | -6 | 8.9µM*
CCCC(=O)Oc1c(Sc2ccc(C)cc2)c(C)nn1-c1ccccc1 | nt | nt | -17% | -17% | nt | nt
O=C(CSc1cccc[n+]1[O-])c1cc(Cl)ccc1Cl | ? | ? | 0.01µM* | 0.29µM* | 21 | 11µM*
COc1ccc(Cn2cc(CN3CCc4onc(-c5ccc(Br)cc5)c4C3=O)nn2)cc1 | nt | nt | 16µM* | 21µM* | 0 | nt
Cc1cnc2c(C)cccc2c1C | nt | nt | -129% | 0.22µM* | nt | nt
Cc1ccc(C(=O)Nc2nc(-c3ccccn3)cs2)o1 | ? | ? | 5.8µM* | 3.7µM* | 165 | 13µM*
SMILES | ELG1 repair inh | Gal4-VP16 FLuc | TDP1 cell CPT | DT40 TDP1 no CPT | IL-1B inflam inh | RORg inh
COc1cc(CN2CCCC(C(=O)c3ccccc3SC)C2)cc(OC)c1 (stereo unspecified) | ? | 5% | 15µM* | ? | 39 | 24%
Cc1ccc(NS(=O)(=O)c2cccc(C(=O)N3CCN(C(=O)c4ccco4)CC3)c2)cc1 | -15% | nt | -25% | ? | 14 | nt
CCOC(=O)c1nc(NCc2ccccc2)c2ccccc2n1 | -8% | -3% | ? | ? | 35 | ?
Cc1ccc(-c2ccc(CN3C(C)C(=O)N(Cc4cn(CC5CCCCC5)nn4)CCS3(=O)=O)cc2)cc1 (stereo unspecified) | nt | nt | 16µM* | 16µM* | ? | nt
COC(=O)CSc1nc(C)cc(Oc2ccccc2)n1 | 7% | 0% | 0% | -17% | 10 | 10%
O=c1[nH]c(=O)n([C@@H]2O[C@H](CO)[C@@H](O)[C@H]2O)cc1Br | nt | -9% | 3% | -24% | nt | 2%
COc1ccc2cc(C3CC(c4ccco4)=NN3S(C)(=O)=O)c(Cl)nc2c1 (stereo unspecified) | ? | 0% | ? | ? | -2 | 29%
CCn1cc(S(=O)(=O)c2ccc(OC)cc2)c(=O)c2cc(F)c(N3CCN(C)CC3)cc21 | ? | -6% | 3% | 11% | 5 | -20%
COc1ccc(-c2csc3ncnc(NCCCO)c23)cc1 | 4.6µM* | -9% | ? | 8.2µM* | ? | 41%
CCc1cc(C(=O)N2CCN(S(=O)(=O)c3ccc(Cl)cc3)CC2)sc1C | -8% | nt | ? | ? | -8 | nt
CNC(=O)C1CCC(=O)N1Cc1ccccc1Cl (stereo unspecified) | -5% | 8% | -3% | -2% | 7 | 8%
COc1ccccc1CCn1c(=O)c(-c2cc(F)cc(F)c2)nc2cncnc21 | nt | 6% | -9% | -4% | nt | -11%
COc1ccc(NC(=O)CC(c2ccc(F)cc2)c2ccc(OC(C)C)cc2)cc1 (stereo unspecified) | 5% | -9% | ? | 21µM* | 9 | 40%
O=C(NNC(=O)c1ccccn1)c1cccc([N+](=O)[O-])c1 | 12µM* | ? | 16µM* | 16µM* | 108 | 10µM*
C[C@H](NC(=O)c1ncn2c1c(=O)[nH]c1ccc(Br)cc12)c1ccccc1 | nt | nt | ? | ? | 7 | nt
COc1ccc(OC)c(-c2nnc3n(CCc4ccccc4)c(=O)c4ccccc4n23)c1 | nt | nt | 8.2µM* | 16µM* | nt | nt
O=[N+]([O-])c1ccccc1OC/C(=N\O)c1ccccc1 | -1% | 5% | ? | ? | 23 | 10%
COc1ccc(Cn2cnc3c(N)c(C)c(C)cc32)cc1 | 2% | -15% | 3% | -24% | -1 | -27%
COc1ccccc1CNS(=O)(=O)c1ccc(-c2cc(C(F)(F)F)on2)s1 | nt | nt | 23µM* | 21µM* | nt | nt
